High-throughput results as filed in PubChem.
Only some compounds are listed: those with a hit (about 7% of all), similar ones and a draw of the others.
S2 tox: viability counter-screen for ATXN expression inhibitors; S2 cells (HEK-293 line with an ATXN2-luciferase reporter) viability, CellTiter-Fluor protease fluorescence, 24 h; Potency, µM (titrated, usually from 56.7 µM), most hits filed as cytotoxic; 0.49% of 400,000 active; AID 651635; also: potency is read from the fitted curve at half-maximal effect; nearly all actives have a fitted effect of over 40% in size
DRD3 antagonist: D3 dopamine receptor (human) antagonism; P35462; 2.5% of 360,000 active; D3R cells, DiscoveRx beta-arrestin luminescence, antagonist mode; active compounds read low; AID 652054; max response, negative = inhibition, %; in the data active = max response below about -50%; inconclusive = no clear call, values can overlap the other calls; also: % is scaled to controls: 0 for no effect and ±100 for the full control effect
Target sequence (P35462 whole entry, looked up): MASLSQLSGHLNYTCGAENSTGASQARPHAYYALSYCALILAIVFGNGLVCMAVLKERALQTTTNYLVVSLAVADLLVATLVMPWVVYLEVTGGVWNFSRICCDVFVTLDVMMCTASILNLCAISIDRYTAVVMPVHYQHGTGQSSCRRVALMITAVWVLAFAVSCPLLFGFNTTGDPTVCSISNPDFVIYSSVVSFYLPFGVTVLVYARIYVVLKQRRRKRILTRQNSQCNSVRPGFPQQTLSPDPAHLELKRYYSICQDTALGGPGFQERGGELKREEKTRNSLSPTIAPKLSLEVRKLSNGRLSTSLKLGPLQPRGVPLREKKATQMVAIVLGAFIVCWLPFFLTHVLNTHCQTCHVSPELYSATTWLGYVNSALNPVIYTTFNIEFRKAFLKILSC
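Cells plated overnight at 1500 cells/well, then exposed to library compounds with dopamine controls for 90 minutes at 37 degrees C. DiscoveRx reagent added for 30–60 minutes at room temperature; luminescence read, quantitative HTS format.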
IL1B secr inh: inflammasome signaling inhibition, IL-1 beta readout | AID 743279 | THP-1 LPS/ATP IL-1B secretion, AlphaLISA, 16 h; active compounds read low | 4.7% of 360,000 active | activity change, % at 57.5 µM; in the data active = activity change below about -50%; inconclusive = mostly about -30% to -49%; also: % is scaled to controls: 0 for no effect and ±100 for the full control effect
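Secreted IL-1B measured by AlphaLISA bead assay after 16 h compound exposure of THP-1 cells; compounds (final up to 57.5 uM) added 1 h before LPS (250 ng/mL) and ATP (1.25 mM) stimulation; lower signal means less secretion.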
ATXN2 expr inh: inhibitors of ATXN2 expression; HEK-293 ATXN2-luciferase reporter, luminescence, 24 h; Potency, µM (doses to about 57 µM), for inactives: at the highest dose activity change, negative = inhibition, actives largely listed as inhibitors; AID 1745845; 0.72% of 360,000 active; also: potency is read from the fitted curve at half-maximal effect; % is scaled to controls: 0 for no effect and ±100 for the full control effect; nearly all actives have a fitted effect of over 55% in size
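qHTS (up to 57 uM final) was run with 24 h compound exposure of reporter cells at 37 °C. Each well was multiplexed: SteadyGlo luminescence measured ATXN2-luciferase expression after a fluorogenic Gly-Phe-AFC viability readout (25 uM final).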
DRD3 agonist: agonists of human D3 dopamine receptor; D3R DiscoveRx beta-arrestin cells, luminescence, 90 min; max activation, %; 0.58% of 410,000 active; AID 652048; in the data active = max activation above about 30%; also: 0% is about no effect
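Agonist mode: compounds and dopamine controls were applied to plated cells for 90 min at 37 degrees C after an overnight attachment at 1500 cells/well. Luminescent read-out followed 30 - 60 minutes at room temperature with DiscoveRx detection reagent.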
Integrin act MD: activators of alpha7 integrin expression for muscular dystrophy. alpha7betagal myoblasts, beta-gal FDG fluorescence, 48 h. Potency, µM (titrated, usually from 38.3 µM), without a hit: top-dose activation, actives largely listed as activators. 0.064% of 350,000 active. AID 624291;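 also: potency is read from the fitted curve at half-maximal effect; 100% = response of the positive control SU9516; nearly all actives have a fitted effect of over 60% in size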
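alpha7betagal+/- myoblasts (passage 13, 250/well) treated 48 h at 37C with compounds at 1:260 dilution of DMSO stock. Lysed, then beta-galactosidase activity read as FDG fluorescence (ex 480/em 540) after 30 min, with pre-read for autofluorescence.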
Starred values were filed as active, the others as inactive; i = inactive; ? = inconclusive; / = no result shown; ! = repeats disagree; [ ] = another dose, or the depositor's remark. Unless noted, calls follow the shape of the dose curve; as a rule, active = well fitted curve in the direction sought with a large enough effect; inconclusive = small, poorly fitted or top-dose-only effect, or another doubt; inactive = no such curve, though single readings can be large; an effect the other way counts as inactive or inconclusive.

SMILES	S2 tox	DRD3 antagonist	IL1B secr inh	ATXN2 expr inh	DRD3 agonist	Integrin act MD
COc1ccc(/C=C/C(=O)NNC(=O)c2cc(C)oc2C)cc1	i	3	-58*	-8%	3	8%
CC(C)C#Cc1cnc2c(c1)C(=O)N([C@H](C)CO)C[C@@H](C)[C@H](CN(C)C(=O)Nc1ccccc1F)O2	i	16	0	9%	0	-6%
CCCCOc1ccc(-c2nnn(CCC(=O)N3CCOCC3)n2)cc1	i	-96*	25	0%	7	-7%
CCCOc1ccc2cc(C(=O)NCc3ccccc3)c(=O)oc2c1	i	1	-13	-10%	15	-16%
COC1OC(CO)C(N(C)C(C)=O)C1O (stereo not given)	i	-5	-12	1%	-4	18%
O=C(NCc1ccco1)c1cccc2c1C(=O)c1ccc(N3CCC(Cc4ccccc4)CC3)cc1S2(=O)=O	/	68	33	-18%	31*	-6%
COc1cccc(CN2CCC(N(CCc3ccccc3)Cc3ccccc3)CC2)c1OC	i	-85*	-62*	-26%	-11	-59%
O=C(O)c1ccccc1NCc1cccs1	i	0	27	/	2	6%
Oc1cc(Nc2ccccc2)cc2cccnc12	?	/	/	32µM*	/	/
O=C(NCc1ccco1)c1cc(-c2ccccn2)nc2ccccc12	i	-3	22	-8%	3	-12%
O=C(Nc1ccc(F)cc1)Nc1ccc(N2CCCC2)c(S(=O)(=O)Nc2ccccc2Cl)c1	?	-15	-60*	?	19	-59%
O=c1c2cc(F)ccc2sn1-c1ccccc1	13µM*	-12	-2	?	-17	-43%
Cc1cc(C)cc(N(C(=O)c2nsc(Cl)c2Cl)C(C(=O)NC2CCCC2)c2ccc(O)cc2)c1 (stereo not given)	?	-12	-80*	?	-20	-3%
COc1ccc(C(=O)N/N=C/c2cc(Br)ccc2O)cc1OC	i	-11	124	1.4µM*	0	-4%
Cc1ccc(OCCCSc2nc(-c3ccc(C(C)(C)C)cc3)nc3cc(=O)[nH]n23)cc1C	i	/	/	8%	33*	/
COc1ccc2nc(NC(=O)C3CCCN(S(=O)(=O)c4cccc5nonc45)C3)sc2c1 (stereo not given)	i	-2	-53*	1%	0	-29%
O=C(NCC1CCCO1)c1cc2c([nH]c3ccccc32)c(-c2cccc(Br)c2)n1 (stereo not given)	?	102	?	?	-9	-18%
Cc1ccc(OCC(=O)N/N=C/c2ccccc2)c([N+](=O)[O-])c1	i	-12	0	10%	-7	12%
CCCC1=NN2C(=N)/C(=C\c3cc(C)n(-c4cc(C)cc(C)c4)c3C)C(=O)N=C2S1	i	-57*	22	1%	-9	-11%
Cc1oc(CC(C)C)cc1C(=O)Nc1cccc2ccccc12	i	5	13	-13%	-9	1%
COCC1CCCN(Cc2cn(-c3ccccc3F)nc2-c2cc(C)sc2C)C1 (stereo not given)	/	-71*	0	/	-17	5%
CCC(=O)c1ccc(OCC(O)CN2CCCCC2)cc1 (stereo not given)	i	?	0	-3%	-15	11%[7.66 µM]
COc1ccc(C)cc1NC(=O)CCNS(=O)(=O)c1cccc2nonc12	i	6	0	2%	3	12%
OC(COc1ccccc1)CN(Cc1ccccc1)CC(O)COc1ccccc1 (stereo not given)	i	0	-53*	-32%	-13	-19%
CCC(=O)N1CCc2cc(Br)cc(S(=O)(=O)N3CCC(C(=O)NCCCOC(C)C)CC3)c21	i	-6	-9	3%	-9	0%
SMILES	S2 tox	DRD3 antagonist	IL1B secr inh	ATXN2 expr inh	DRD3 agonist	Integrin act MD
Cc1ccc(S(=O)(=O)NCCC(=O)Nc2nccs2)cc1	i	-11	-64*	-23%	6	-718%
COc1ccc(C(=O)Nc2ccc(N3CCN(C)CC3)cc2)cc1	?	-25	-8	/	-1	?
COC(=O)C1CCN(Cc2cn(-c3ccccc3)nc2-c2ccc3c(c2)OCO3)CC1	i	-69*	0	9%	-2	-12%
Cc1cc(C)c(NC(=O)COC(=O)C2CCCCC2)c(C)c1	i	-1	-15	-2%	5	-8%
O=C(Nc1ccc(Cc2ccncc2)cc1)c1ccc([N+](=O)[O-])o1	i	?	-96*	9%	-7	-49%
C#CCN(C[C@@H]1[C@@H](OC(=O)NCc2ccco2)[C@@H](OC(=O)NCc2ccco2)Cn2c(=O)n(CCCCCC)c(=O)n21)S(=O)(=O)c1ccc(C)cc1	i	2	-77*	-21%	-9	-22%
CN(C)CCNc1nc(-c2ccccc2)nnc1C(F)(F)F	i	-51*	-7	1%	3	-19%
COc1ccc(C(C(=O)NC(C)(C)C)N(CC2CCCO2)C(=O)CCC(=O)Nc2cc(C)on2)cc1 (stereo not given)	i	9	7	-3%	3	-10%
Cc1ccc(S(=O)(=O)N/N=C\c2cn(-c3ccccc3)nc2-c2ccccc2)cc1	i	11	-8	25%	17	?
COc1ccc(-n2nc3c(N4CCC(C(=O)NCc5cccc(C)c5)CC4)nnc(C)c3c2C)cc1	?	-59*	-8	/	5	2%
Cc1cc(NC(=O)COC(=O)c2cc(S(=O)(=O)N(C)C)ccc2Cl)no1	i	0	27	0%	5	30%
CCOc1ccccc1-c1nnc(SCC(=O)NC2CC3CCC2C3)n1CC (stereo not given)	i	0	18	-5%	-10	-8%
CC1CCN(C(=O)c2ccc(S(=O)(=O)Cc3ccccc3F)c([N+](=O)[O-])c2)CC1	i	5	-117*	0%	3	-51%
CC(C)=CC1C(C(=O)Nc2ccc(S(=O)(=O)N3CCOCC3)cc2)C1(C)C (stereo not given)	i	-7	-64*	-22%	-3	-20%
N#CCC(=O)N/N=C/c1cccc(Oc2ccccc2)c1	i	-12	16	-14%	4	-25%
Cc1ccc(N2CCN(S(=O)(=O)N(C)C)CC2)c(C)c1	i	22	10	-13%	-3	11%
CC(CNC(=O)CCCn1ncn2c(cc3occc32)c1=O)c1ccccc1 (stereo not given)	i	-6	-1	17%	-4	-3%
C[C@@H]1[C@H]2[C@@H](O[C@@H]3O[C@H](CO)[C@@H](O)[C@H](O)[C@H]3O)OC=C(C(=O)O)[C@H]2C[C@@H]1O	i	-12	4	-15%	43*	-53%
CCCn1c(=O)[nH]c2ccccc21	i	17	-5	0%	4	9%
C[C@H]1CCC[C@@]2(O[C@@H](CCO)C[C@H](O)[C@H]2O)O1	i	-9	4	11%	8	-6%
